Measurements published in PubChem BioAssay.
Activity calls are given as the source filed them.

How the values were obtained:
[1] = system: Human papillomavirus type 1a protein E7 (residues 44-93); assay: small molecules binding HPV E7 44-93 – biochemical, small-molecule microarray, residues 44-93, 635 nm fluorescence, primary screen (AID 1108); conditions: fluorescence 635 nm, higher = more signal;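 further: E7 fragment applied at 1 µg/mL in TBST for 1 h at 4 C; score combines spot fluorescence with its signal to noise ratio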
[2] = hepatitis C replication reporter changes, two-sided – Huh7 cells, luciferase reporter, HCV replication inhibitor project, primary screen (AID 1109); conditions: Huh7 HCV replicon luciferase reporter, 48 h; higher = more signal;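 further: huh7 hepatoma cells harbouring a luciferase neomycin HCV replicon reporter; luciferase luminescence as measure of HCV replicon replication; test concentration not given here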
[3] = biological target: Left-right determination factor 2 (Homo sapiens) (UniProt O00292); assay: small molecules binding LEFTY2 protein – biochemical, small-molecule microarray, 635 nm fluorescence scan, primary screen (AID 1110); conditions: higher = more signal
[4] = biological target: Calmodulin-1 (Homo sapiens) (UniProt P0DP23); assay: small molecules binding calmodulin-1 with EGTA – biochemical, small-molecule microarray, Cy5-labelled CALM1, profiling panel (AID 1111); conditions: Cy5-CALM1 binding fluorescence, higher = more signal;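 further: labelled calmodulin applied in Tris saline Tween buffer holding calcium plus EGTA and DTT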
[5] = biological target: Calmodulin-1 (Homo sapiens) (UniProt P0DP23); assay: small molecules binding Ca-loaded calmodulin-1 – biochemical, small-molecule microarray, Cy5-labelled CALM1, plus calcium, artefact control for SMM control-protein annotation, profiling panel (AID 1112); conditions: Cy5-CALM1 binding fluorescence, higher = more signal;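 further: score merges spot fluorescence with signal to noise from triplicate slides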
[6] = probe aWnt5a binding to arrayed compounds – biochemical, biotinylated probe, 635/667 nm fluorescence, primary screen (AID 1113); conditions: small-molecule microarray, higher = more signal;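 further: score merges 667 nm fluorescence intensity with signal-to-noise per printed feature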
[7] = probe aShh binding to arrayed compounds – biochemical, biotinylated probe, 635/667 nm fluorescence, primary screen (AID 1114); conditions: small-molecule microarray, higher = more signal;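 further: probe is biotin-labelled aShh protein from a stem cell growth factor screen; measures binding of labelled protein to compounds printed on the slide; score merges feature fluorescence at 667 nm with signal-to-noise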
[8] = probe aNog binding to arrayed compounds – biochemical, biotinylated probe, 635/667 nm fluorescence, primary screen (AID 1115); conditions: small-molecule microarray, higher = more signal;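 further: probe is biotinylated aNog protein used at 0.15 µg/mL for 1 h at 4 C; z-score combines 667 nm fluorescence of each spot with its signal to noise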
[9] = biological target: Torsin-1A-interacting protein 1 (Homo sapiens) (UniProt Q5JTV8); assay: compound microarray binding of lysate hLAP1 – cell lysate, small-molecule microarray, COS7 lysate, 635/667 nm fluorescence, primary screen (AID 1116); conditions: 635 nm fluorescence, higher = more signal
[10] = biological target: Alpha-bungarotoxin (Bungarus multicinctus) (UniProt P60615); assay: compounds binding labelled alpha-BTX control protein – biochemical, small-molecule microarray, Alexa647 label, 635/667 nm fluorescence, artefact control for SMM control protein annotation, profiling panel (AID 1117); conditions: alpha-BTX-A647 binding fluorescence, higher = more signal
Albumin (Bos taurus) = Albumin (Bos taurus) (UniProt P02769); assay: compounds binding labelled BSA control protein – biochemical, small-molecule microarray, Alexa647 label, 635/667 nm fluorescence, artefact control for SMM control protein annotation, profiling panel (AID 1118); conditions: BSA-A647 binding, fluorescence 635 nm, higher = more signal;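 further: score merges 667 nm emission intensity and signal-to-noise per printed compound spot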
[11] = probe aXIP binding to arrayed compounds – biochemical, NeuroSMM set, 635/667 nm fluorescence, primary screen (AID 1119); conditions: small-molecule microarray, higher = more signal, called active from +8 up or from −8 down;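 further: probe is the protein aXip251-270 applied at 1 µg/mL to compound-printed slides; binding of probe to printed compounds measured as 667 nm fluorescence plus signal to noise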
[12] = probe aNOTCH3 binding on compound microarray – biochemical, small-molecule microarray, 635/667 nm fluorescence, primary screen (AID 1120); conditions: higher = more signal;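 further: probe is a biotin-tagged antibody raised against NOTCH3 rather than NOTCH3 protein; score merges spot fluorescence near 667 nm with spot signal to noise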
[13] = probe aNOTCH2 binding on compound microarray – biochemical, small-molecule microarray, 635/667 nm fluorescence, primary screen (AID 1121); conditions: higher = more signal;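 further: score merges feature fluorescence read at 667 nm with its signal to noise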
[14] = biological target: Carbonic anhydrase 2 (Homo sapiens) (UniProt P00918); assay: compounds binding carbonic anhydrase 2 – biochemical, small-molecule microarray, Alexa647-labelled CAII, profiling panel (AID 1122); conditions: CAII-A647 binding fluorescence, higher = more signal
[15] = COS7 lysate on small-molecule microarray, probe aHis, 635 nm (AID 1123); conditions: COS7 cell lysate, fluorescence, higher = more signal;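 further: z-score combines 667nm fluorescence intensity with signal-to-noise per printed compound spot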
[16] = probe aLAP1 signal on lysate-treated microarray – cell lysate, small-molecule microarray, COS7 lysate, primary screen (AID 1124); conditions: probe aLAP1, fluorescence, higher = more signal;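 further: lysate comes from COS7 cells expressing LAP1 and is applied at 0.3 µg/mL; score merges spot fluorescence near 667 nm with signal-to-noise over triplicate slides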
Sam68 (KHDRBS1) = assay: compounds binding KHDRBS1 protein – biochemical, small-molecule microarray, 635 nm fluorescence, primary screen (AID 1125); conditions: higher = more signal;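 further: score merges 667 nm channel intensity with signal to noise over triplicate slides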
[17] = system: Chordin-like protein 2 (CHRDL2); assay: compounds binding chordin-like 2 – biochemical, small-molecule microarray, 635 nm fluorescence, primary screen (AID 1126); conditions: fluorescence 635 nm, higher = more signal;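 further: printed compound slides probed with Chrdl2 protein at 4 µg/mL for 1 h at 4 C; score merges 667 nm emission intensity with signal to noise over three replicate slides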
[18] = biological target: Concanavalin-A (Canavalia ensiformis) (UniProt P02866); assay: compounds binding concanavalin A lectin – biochemical, small-molecule microarray, Alexa647 label, 635 nm, artefact control for SMM control protein annotation, primary screen (AID 1127); conditions: ConA-A647 binding fluorescence, higher = more signal;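 further: z combines 667 nm emission intensity with signal-to-noise across three replicate slides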
Sequence of Concanavalin-A (Canavalia ensiformis) (P02866 whole entry, looked up): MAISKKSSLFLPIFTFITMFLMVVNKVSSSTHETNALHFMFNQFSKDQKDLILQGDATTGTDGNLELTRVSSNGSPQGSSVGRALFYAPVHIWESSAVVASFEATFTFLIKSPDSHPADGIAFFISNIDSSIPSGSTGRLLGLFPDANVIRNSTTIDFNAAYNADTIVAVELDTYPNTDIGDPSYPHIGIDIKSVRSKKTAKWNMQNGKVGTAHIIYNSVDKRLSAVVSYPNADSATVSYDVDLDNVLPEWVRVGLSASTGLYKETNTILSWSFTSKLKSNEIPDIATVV

Sequence of Left-right determination factor 2 (Homo sapiens) (O00292 whole entry, looked up): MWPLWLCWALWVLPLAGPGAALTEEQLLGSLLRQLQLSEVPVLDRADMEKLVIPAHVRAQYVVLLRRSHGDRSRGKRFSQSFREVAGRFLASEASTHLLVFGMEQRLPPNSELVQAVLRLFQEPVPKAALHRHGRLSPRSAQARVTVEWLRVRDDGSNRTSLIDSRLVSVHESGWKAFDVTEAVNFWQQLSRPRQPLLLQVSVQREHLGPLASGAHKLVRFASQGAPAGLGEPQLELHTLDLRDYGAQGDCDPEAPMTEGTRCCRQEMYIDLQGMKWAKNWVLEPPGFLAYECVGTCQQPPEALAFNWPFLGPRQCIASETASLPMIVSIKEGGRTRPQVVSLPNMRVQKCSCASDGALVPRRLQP
Sequence of Albumin (Bos taurus) (P02769 whole entry, looked up): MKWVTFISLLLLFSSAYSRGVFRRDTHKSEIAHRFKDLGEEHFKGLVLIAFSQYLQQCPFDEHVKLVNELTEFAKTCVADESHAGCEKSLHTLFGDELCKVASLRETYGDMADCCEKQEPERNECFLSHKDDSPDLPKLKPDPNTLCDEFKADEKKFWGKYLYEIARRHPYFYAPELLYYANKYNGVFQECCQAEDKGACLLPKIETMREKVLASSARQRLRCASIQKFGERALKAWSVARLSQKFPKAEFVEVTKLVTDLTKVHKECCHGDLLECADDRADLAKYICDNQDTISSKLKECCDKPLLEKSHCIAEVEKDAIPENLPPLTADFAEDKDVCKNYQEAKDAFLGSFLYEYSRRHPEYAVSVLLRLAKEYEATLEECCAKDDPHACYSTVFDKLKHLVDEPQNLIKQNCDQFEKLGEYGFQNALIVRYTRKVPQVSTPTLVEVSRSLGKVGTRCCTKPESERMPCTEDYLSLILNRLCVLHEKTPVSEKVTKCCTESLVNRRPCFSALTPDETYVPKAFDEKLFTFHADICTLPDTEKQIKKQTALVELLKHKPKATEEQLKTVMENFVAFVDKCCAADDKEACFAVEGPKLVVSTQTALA
Sequence of Torsin-1A-interacting protein 1 (Homo sapiens) (Q5JTV8 whole entry, looked up): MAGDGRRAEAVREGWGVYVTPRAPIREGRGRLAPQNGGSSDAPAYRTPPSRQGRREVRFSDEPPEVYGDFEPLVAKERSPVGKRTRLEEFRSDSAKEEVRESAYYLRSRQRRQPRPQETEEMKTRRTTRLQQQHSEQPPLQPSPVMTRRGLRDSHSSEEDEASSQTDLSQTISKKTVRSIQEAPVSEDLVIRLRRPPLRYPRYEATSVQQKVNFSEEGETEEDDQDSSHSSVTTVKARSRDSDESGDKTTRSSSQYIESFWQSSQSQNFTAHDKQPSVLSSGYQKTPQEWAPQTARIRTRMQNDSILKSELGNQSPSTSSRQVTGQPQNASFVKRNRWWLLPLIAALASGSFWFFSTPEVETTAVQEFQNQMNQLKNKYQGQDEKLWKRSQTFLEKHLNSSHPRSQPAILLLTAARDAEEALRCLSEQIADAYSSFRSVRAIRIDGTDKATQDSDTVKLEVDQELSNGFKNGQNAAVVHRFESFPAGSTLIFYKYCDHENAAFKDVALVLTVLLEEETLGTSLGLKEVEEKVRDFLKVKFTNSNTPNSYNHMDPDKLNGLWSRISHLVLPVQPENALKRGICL
Sequence of Alpha-bungarotoxin (Bungarus multicinctus) (P60615 whole entry, looked up): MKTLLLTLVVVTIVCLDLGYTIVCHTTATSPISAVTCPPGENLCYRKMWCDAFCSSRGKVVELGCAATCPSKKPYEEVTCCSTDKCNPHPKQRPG

| Structure (SMILES) | composite z-score [1] | z-score [2] | composite z-score [3] | composite z-score [4] | composite z-score [5] | composite z-score [6] | composite z-score [7] | composite z-score [8] | composite z-score [9] | composite z-score [10] | composite z-score (Albumin (Bos taurus)) | composite Z-score [11] | composite z-score [12] | composite z-score [13] | composite z-score [14] | composite z-score [15] | composite z-score [16] | composite z-score (Sam68 (KHDRBS1)) | composite z-score [17] | composite z-score [18] |
| --- | --- | --- | --- | --- | --- | --- | --- | --- | --- | --- | --- | --- | --- | --- | --- | --- | --- | --- | --- | --- |
| O=C1C2C=CC(C(O)c3ccc(Br)cc3)N(Nc3ccccc3)C2C(=O)N1c1ccccc1 (stereo not given) | 0.699 | 0.393 | -0.853 | 0.863 | 0.29 | 0.0151 | 0.389 | 1.26 | 0.661 | 1.2 | 0.875 | -0.0127 (inactive) | 0.328 | 0.166 | 0.652 | 1.76 | 0.189 | 0.668 | 0.527 | 0.722 |
| C=CCN1C(=O)[C@@]2(O[C@@H](CCn3cc([C@H](O)c4ccccc4)nn3)[C@H]([Si](C)(C)c3ccc(OC)cc3)[C@H]2C)c2cc(NC(=O)c3ccc(OC)cc3)ccc21 | 0.795 | -3.99 | 0.426 | 0.607 | 0.14 | -0.0735 | 0.0815 | 0.338 | 0.385 | 0.627 | -0.105 | -0.0277 (inactive) | -0.0932 | -0.173 | 0.148 | 0.637 | 0.0719 | 1.03 | 0.271 | 0.713 |
| CN1C(=O)C2C=CC(C(O)c3cccc4ccccc34)N(NC(=O)OC(C)(C)C)C2C1=O (stereo not given) | 1.28 | -0.602 | -0.22 | 2.49 | 1.43 | -0.0512 | -0.0813 | -0.125 | 2.66 | 1.19 | 1 | 0.58 (inactive) | 0.479 | 0.385 | 0.752 | 2.95 | 1.57 | 1.3 | -0.705 | 1.17 |
| CC(C)(C)OC(=O)CC[C@]1(C(=O)N2CCCCC2)N=C(c2ccc(OCCCO)cc2)O[C@H]1c1ccccc1CN=[N+]=[N-] | 0.804 | -2.03 | 0.888 | 0.958 | 0.566 | 0.0044 | 0.439 | 0.659 | 2.52 | 0.12 | 0.982 | -0.43 (inactive) | 0.516 | 0.381 | 0.801 | 2.74 | 0.762 | 1.3 | 0.388 | 1.2 |
| CC(C)C[C@@H]1NC(=O)[C@@H]2C[C@H](C(=O)NCCCC[N+](C)(C)C)[C@H](c3cccc(OCCO)c3)N2C1=O | -0.832 | -0.604 | 1.01 | -0.863 | 0.348 | -0.0236 | 0.151 | -0.198 | 1.05 | 0.324 | -1.59 | 0.0578 (inactive) | 0.116 | -0.0999 | 0.479 | 0.432 | 0.255 | 0.82 | 1.44 | 0.496 |
| CN(C)C(=O)[C@@]1(CCC(=O)OC(C)(C)C)COC(c2ccc(OCCCO)cc2)=N1 | 1.08 | -0.594 | -1.04 | 0.38 | 0.816 | -0.127 | 0.261 | 1.52 | 1.54 | 0.728 | 0.655 | 0.142 (inactive) | -0.119 | -0.0508 | 0.841 | 3.29 | 0.723 | 0.502 | -1.46 | 0.673 |
